Data: PubChem BioAssay (Tox21)
Results filed as inconclusive are left out. Values without a mark were called inactive. The call rests on the fitted dose curve; in most records, active means well fitted curve in the direction sought with a large enough effect in the repeat runs; inconclusive means weak or mixed curves; inactive means no such curve, though single readings can be large; an effect the other way counts as inactive or inconclusive.

test: qHTS RealTime-Glo MT Cell Viability Assay in HEK293 cells - 0 hour (AID 1224880); conditions: RealTime-Glo luminescence; series mostly up to 76.8 µM; activity change, negative = cytotoxicity: at the top concentration; further: top concentration of the series differs between compounds; nearly all actives have a fitted effect of over 45% in size
How it was run: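 qHTS format; HEK293 cells with NanoLuc/prosubstrate reagent, 37 C/5% CO2 for 5 h pre-dosing; compounds 23 nL in DMSO; luminescence at each time point reflects viable cells.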
On the % scale 0 is the no-effect control and ±100 the full control effect.

| Structure (SMILES) | activity change, negative = cytotoxicity |
| --- | --- |
| O=C(O)CCCCCCCCCC(=O)O | -0.302% |
| Cc1ccccc1C#N | 8.53% |
| CC(=O)SCC(CC(=O)c1ccc(C)cc1)C(=O)O (stereo unspecified) | 0.354% [at 35.3 µM] |
| NCC1CCC(C(=O)Oc2ccc(CCC(=O)O)cc2)CC1 (stereo unspecified) | 11.4% [at 35.3 µM] |
| CCN1CCN(C(=O)N[C@@H](C(=O)N[C@@H]2C(=O)N3[C@@H]2SC(C)(C)[C@H]3C(=O)O)c2ccccc2)C(=O)C1=O | 0.347% [at 35.3 µM] |
| COc1cc(S(N)(=O)=O)cc(C(=O)O)c1OC | 2.37% [at 35.3 µM] |
| C/C(=N\O)c1ccc(OCC(=O)N2CCCCC2)cc1 | -3.94% [at 35.3 µM] |
| CC(C)(C)C(=O)CC(=O)C(C)(C)C | -20.4% |
| CC(=O)Oc1ccc(C(C)=O)cc1 | -11% |
| NC[C@H]1O[C@H](O[C@H]2[C@H](O)[C@@H](O[C@H]3O[C@H](CO)[C@@H](O)[C@H](N)[C@H]3O)[C@H](N)C[C@@H]2N)[C@H](N)[C@@H](O)[C@@H]1O | -0.44% [at 15.8 µM] |
| CCCc1ncc(C(=O)O)s1 | 1.86% [at 35.3 µM] |
| CCCCC(CC)CCC(CC(C)C)OS(=O)(=O)O (stereo unspecified) | -1.27% |
| O=C[C@@H](O)[C@H](O)[C@H](O)CO | -1.54% |
| COC(C)(C)CC(C)=O | 4.95% |
| CC(C)(O)CCCC1=CCC(C=O)CC1 (stereo unspecified) | -4.08% |
| O=S(=O)(O)c1ccc(Cl)cc1 | -1.46% |
| CC(C)(C)OC=O | 4.37% |
| BrCCOc1ccccc1 | 1.78% |
| CN(C)CCc1c[nH]c2ccc(C[C@H]3COC(=O)N3)cc12 | 1.93% [at 35.3 µM] |

| Structure (SMILES) | activity change, negative = cytotoxicity |
| --- | --- |
| CCCCCCCCCCCCCCCC(=O)OC | -3.44% [at 15.8 µM] |
| CC(C)CC(O)Cc1ccccc1 (stereo unspecified) | 12.2% |
| CCCCCCC(O)CO (stereo unspecified) | 6.61% |
| CN1C(CCl)Nc2cc(Cl)c(S(N)(=O)=O)cc2S1(=O)=O (stereo unspecified) | -1.13% [at 35.3 µM] |
| CCCCNCC | -7.65% |
| CO/N=C(\C(=O)O)c1csc(NC(=O)CCl)n1 | 5.78% [at 35.3 µM] |
| O=C(CCBr)N1CCN(C(=O)CCBr)CC1 | -7.87% [at 35.3 µM] |
| C[C@H]1COc2c(C3(N)CC3)c(F)cc3c(=O)c(C(=O)O)cn1c23 | -3.77% [at 35.3 µM] |
| O=C(O)Cc1c(Cl)ccc(Cl)c1Cl | -13% |
| Cc1ccc(NC(N)=O)cc1 | 11.2% |
| COC(=O)c1c(C)cc(O)c(C)c1O | 2.55% |
| CN1CCN(C(=O)C2CCCCC2)CC1 | -5.53% [at 35.3 µM] |
| Cc1nnc(C(=O)NC(C)(C)c2nc(C(=O)NCc3ccc(F)cc3)c(O)c(=O)n2C)o1 | 0.536% [at 35.3 µM] |
| COC(=O)C(c1ccccc1Cl)N1CCc2sccc2C1 (stereo unspecified) | -0.233% [at 35.3 µM] |
| C=CC(=O)OCCOCCOCC | 2.97% |
| CN(C)c1ccncc1 | -1.52% |
| CCCOc1ccc(C(=O)OCCN(CC)CC)cc1N | 7.55% [at 35.3 µM] |
| COCCCOc1cc(C[C@@H](C[C@H](N)[C@@H](O)C[C@H](C(=O)NCC(C)(C)C(N)=O)C(C)C)C(C)C)ccc1OC | -6.83% [at 35.3 µM] |
| O=C1c2ccccc2C(=O)N1CO | -5.2% |

test: A CellTox Green Cytotoxicity Assay to monitor cytotoxicity in HEK293 cells - 32 hour (AID 1224881); conditions: CellTox Green fluorescence; series mostly up to 76.8 µM; cytotoxicity increase: at the top concentration; further: nearly all actives have a fitted effect of over 40% in size
How it was run: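 Each value comes from one timepoint of a single continuous run in which HEK293 cells with CellTox Green were exposed to compound for up to 40 h at 37 C, dye fluorescence rising with cell death.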

| Structure (SMILES) | cytotoxicity increase |
| --- | --- |
| O=C(O)CCCCCCCCCC(=O)O | -15.7% |
| Cc1ccccc1C#N | -5.98% |
| CC(=O)SCC(CC(=O)c1ccc(C)cc1)C(=O)O (stereo unspecified) | -2.28% [at 35.3 µM] |
| NCC1CCC(C(=O)Oc2ccc(CCC(=O)O)cc2)CC1 (stereo unspecified) | 0.335% [at 35.3 µM] |
| CCN1CCN(C(=O)N[C@@H](C(=O)N[C@@H]2C(=O)N3[C@@H]2SC(C)(C)[C@H]3C(=O)O)c2ccccc2)C(=O)C1=O | -3.08% [at 35.3 µM] |
| COc1cc(S(N)(=O)=O)cc(C(=O)O)c1OC | 1.5% [at 35.3 µM] |
| C/C(=N\O)c1ccc(OCC(=O)N2CCCCC2)cc1 | -3.7% [at 35.3 µM] |
| CC(C)(C)C(=O)CC(=O)C(C)(C)C | -17.6% |
| CC(=O)Oc1ccc(C(C)=O)cc1 | 10.1% |
| NC[C@H]1O[C@H](O[C@H]2[C@H](O)[C@@H](O[C@H]3O[C@H](CO)[C@@H](O)[C@H](N)[C@H]3O)[C@H](N)C[C@@H]2N)[C@H](N)[C@@H](O)[C@@H]1O | -0.0128% [at 15.8 µM] |
| CCCc1ncc(C(=O)O)s1 | -1.36% [at 35.3 µM] |
| CCCCC(CC)CCC(CC(C)C)OS(=O)(=O)O (stereo unspecified) | 18.4% |
| O=C[C@@H](O)[C@H](O)[C@H](O)CO | -14.4% |
| COC(C)(C)CC(C)=O | 15.7% |
| CC(C)(O)CCCC1=CCC(C=O)CC1 (stereo unspecified) | -1.98% |
| O=S(=O)(O)c1ccc(Cl)cc1 | -2.03% |
| CC(C)(C)OC=O | 0.485% |
| BrCCOc1ccccc1 | 13.9% |
| CN(C)CCc1c[nH]c2ccc(C[C@H]3COC(=O)N3)cc12 | 2.02% [at 35.3 µM] |

| Structure (SMILES) | cytotoxicity increase |
| --- | --- |
| CCCCCCCCCCCCCCCC(=O)OC | -5.35% [at 15.8 µM] |
| CC(C)CC(O)Cc1ccccc1 (stereo unspecified) | 1.25% |
| CCCCCCC(O)CO (stereo unspecified) | -23.5% |
| CN1C(CCl)Nc2cc(Cl)c(S(N)(=O)=O)cc2S1(=O)=O (stereo unspecified) | -16.8% [at 35.3 µM] |
| CCCCNCC | -3.32% |
| CO/N=C(\C(=O)O)c1csc(NC(=O)CCl)n1 | -5.31% [at 35.3 µM] |
| O=C(CCBr)N1CCN(C(=O)CCBr)CC1 | -3.31% [at 35.3 µM] |
| C[C@H]1COc2c(C3(N)CC3)c(F)cc3c(=O)c(C(=O)O)cn1c23 | -14.4% [at 35.3 µM] |
| O=C(O)Cc1c(Cl)ccc(Cl)c1Cl | 1.06% |
| Cc1ccc(NC(N)=O)cc1 | -3.33% |
| COC(=O)c1c(C)cc(O)c(C)c1O | 0.73% |
| CN1CCN(C(=O)C2CCCCC2)CC1 | -2.4% [at 35.3 µM] |
| Cc1nnc(C(=O)NC(C)(C)c2nc(C(=O)NCc3ccc(F)cc3)c(O)c(=O)n2C)o1 | 22.8% [at 35.3 µM] |
| COC(=O)C(c1ccccc1Cl)N1CCc2sccc2C1 (stereo unspecified) | 13% [at 35.3 µM] |
| C=CC(=O)OCCOCCOCC | -0.222% |
| CN(C)c1ccncc1 | -11.4% |
| CCCOc1ccc(C(=O)OCCN(CC)CC)cc1N | -1.8% [at 35.3 µM] |
| COCCCOc1cc(C[C@@H](C[C@H](N)[C@@H](O)C[C@H](C(=O)NCC(C)(C)C(N)=O)C(C)C)C(C)C)ccc1OC | -17.1% [at 35.3 µM] |
| O=C1c2ccccc2C(=O)N1CO | -2.39% |
